DT40 TDP1 CPT: DT40-hTDP1 cell growth loss with CPT; chicken DT40 Tdp1-/-;hTDP1 cells + 20 nM CPT, ATP luminescence, 48 h; Potency, µM (doses to about 46.2 µM), hits mostly inhibitors; 420,000 tested, 12% active; AID 686979; note: nearly all actives have a fitted effect of over 55% in size
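Chicken DT40 Tdp1-/- cells complemented with human TDP1, 400 cells/well, exposed to compounds plus 20 nM camptothecin for at least 48 h at 37 C; viability read as ATP content by CellTiter-Glo luminescence.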
DT40 TDP1 no CPT: qHTS for Inhibitors of human tyrosyl-DNA phosphodiesterase 1 (TDP1): qHTS in cells in absence of CPT. DT40 Tdp1-/- hTDP1 cells, no CPT, ATP luminescence, 48 h. Potency, µM (series often up to 46.2 µM), usual class: inhibitors. 420,000 tested, 15% active; note: nearly all actives have a fitted effect of over 55% in size
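Readout: luminescence from CellTiter-Glo after 30 min in the dark at RT. Cells: DT40 Tdp1-/- with stable hTDP1, 400/well. Exposure: compounds alone, ≥48 hr, 37 °C.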
HT1080NT lethal: kills 2HG-producing HT-1080-NT fibrosarcoma cells; Potency, µM (top dose mostly 46.1 µM), usual class: cytotoxic; AID 686970; 360,000 tested, 1.6% active; HT-1080-NT fibrosarcoma viability, CellTiter-Glo ATP luminescence, 48 h;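 note: NT is the 2HG producing partner of a matched IDH1 knockdown line; nearly all actives have a fitted effect of over 55% in size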
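750 cells/well, RPMI + 5% FBS; 2 h settle, compound pin-transfer, 48 h at 37 degrees C. CellTiter-Glo 10 min RT, luminescence. Normalized to DMSO and media-only wells.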
HT1080 IDH1KD tx: toxicity to HT-1080 IDH1 knockdown cells (counter line); HT-1080 IDH1 knockdown viability, ATP luminescence, 48 h; Potency, µM (doses to about 46.1 µM), actives largely listed as cytotoxic; 360,000 tested, 2% active
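Luminescent ATP read-out (CellTiter-Glo, 10 min at room temperature) after 48 h compound exposure at 37 °C gave viability of IDH1-knockdown HT-1080 cells. Activity was normalised to DMSO and cell-free wells, then fitted as concentration-response curves.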
IL1B secr inh: blocks inflammasome-driven IL-1 beta release; THP-1 LPS/ATP IL-1B secretion, AlphaLISA, 16 h; stronger effect = lower value; activity change, % at 57.5 µM; 360,000 tested, 4.7% active; in the data active = activity change below about -50%; inconclusive = mostly about -30% to -49%
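Secreted IL-1B measured by AlphaLISA bead assay after 16 h compound exposure of THP-1 cells; compounds (final up to 57.5 uM) added 1 h before LPS (250 ng/mL) and ATP (1.25 mM) stimulation; lower signal means less secretion.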
12-LOX inh: ALOX12 (human) lipoxygenase inhibition; purified 12hLO, xylenol orange hydroperoxide absorbance; Potency, µM (top dose mostly 108 µM), usual class: inhibitors; 580,000 tested, 1.1% active; AID 1671190
Target sequence (P18054 whole entry, looked up): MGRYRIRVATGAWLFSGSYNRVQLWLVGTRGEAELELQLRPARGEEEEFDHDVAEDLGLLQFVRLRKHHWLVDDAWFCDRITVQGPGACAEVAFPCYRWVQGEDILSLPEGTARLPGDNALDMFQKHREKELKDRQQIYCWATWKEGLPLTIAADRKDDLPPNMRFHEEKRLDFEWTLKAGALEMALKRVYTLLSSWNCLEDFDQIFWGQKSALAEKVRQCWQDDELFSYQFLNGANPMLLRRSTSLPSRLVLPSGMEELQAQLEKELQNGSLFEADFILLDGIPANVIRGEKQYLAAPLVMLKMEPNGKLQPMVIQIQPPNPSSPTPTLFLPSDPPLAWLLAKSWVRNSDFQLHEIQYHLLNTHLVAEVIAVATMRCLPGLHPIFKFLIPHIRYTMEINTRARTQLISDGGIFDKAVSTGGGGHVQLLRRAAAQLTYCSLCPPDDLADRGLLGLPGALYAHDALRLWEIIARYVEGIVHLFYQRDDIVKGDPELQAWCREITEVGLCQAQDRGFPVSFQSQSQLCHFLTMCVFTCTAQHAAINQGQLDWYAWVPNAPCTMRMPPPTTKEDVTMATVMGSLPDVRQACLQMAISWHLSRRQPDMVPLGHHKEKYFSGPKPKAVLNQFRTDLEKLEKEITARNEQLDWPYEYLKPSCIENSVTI
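Purified human 12hLO at 150 nM in 25 mM Hepes, 0.01% Triton X-100, pH 7.0, preincubated 15 min at room temperature with compound. Reaction started with 40 uM arachidonic acid, 30 min at room temperature. Hydroperoxide measured by Fe-xylenol orange, 573/405 nm absorbance ratio.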
A number is an active result; - = inactive; ? = inconclusive; . = no result given; ! = repeats disagree; [ ] = remark or other dose. Shown is part of a subset that was picked to be rich in hits. Unless noted, calls come from the whole dose curve; as a rule, active = well fitted curve in the direction sought with a large enough effect; inconclusive = small, poorly fitted or top-dose-only effect, or another doubt; inactive = no such curve, though single readings can be large; an effect the other way counts as inactive or inconclusive.

SMILES	DT40 TDP1 CPT	DT40 TDP1 no CPT	HT1080NT lethal	HT1080 IDH1KD tx	IL1B secr inh	12-LOX inh
C=CCn1c(=O)/c(=C/c2ccc(C)o2)s/c1=C(/C#N)C(=O)c1ccccc1	-	-	-	-	-	11µM
COc1cccc(-c2cncnc2NCc2cccc(C)c2)c1	?	23.1µM	.	.	.	?
CC1=NN(C(=O)c2ccc(Cn3nc(C)cc3C)o2)C(O)(C(F)(F)F)C1 (centres undefined)	1.3µM	2.5µM	7.1µM	6.3µM	-	-
Cc1cc(C)c2c(=O)cc(C(=O)N3CCN(c4cccc(Cl)c4)CC3)oc2c1	.	.	.	.	.	-
O=C(NCCc1ccccc1)c1ccc(NC(=O)c2cccnc2)cc1	-	?	?	?	-	-
S=C(NN=C(C1CC1)C1CC1)Nc1ccccc1	21µM	?	-	-	-	?
COCC(=O)N(CCc1ccc(OC)cc1)Cc1nc2ccccc2c(=O)[nH]1	?	3.3µM	-	-	-	-
FC(F)(F)c1nc2ccccc2n2c(-c3c(Cl)cccc3Cl)nnc12	25.9µM	20.6µM	-	-	-	-
CCn1c(C(=O)NCc2ccccc2Br)cc2oc3ccccc3c21	21µM	-	-	?	.	-
COc1cc(NC(=O)c2sc(C)nc2C)c(OC)cc1NC(=O)c1ccccc1	?	16µM	-	-	-	-
Cc1cc(C)cc(C(=O)N2CCN(C(=O)c3cccc4cccnc34)CC2)c1	.	.	.	.	.	-
Cc1ccc(Cn2cnc3nc4c(cc3c2=O)CC(C)CC4)cc1 (centres undefined)	21µM	15µM	.	.	.	-
ClCCCNC1C2CC3CC(C2)CC1C3 (centres undefined)	.	.	.	.	.	-
O=C(Cc1ccc(S(=O)(=O)N2CCOCC2)s1)Nc1ccc(S(=O)(=O)N2CCCCC2)cc1	18.4µM	?	-	-	-	.
Cc1ccc(OCC(=O)Nc2cccc(-c3nnc(-c4ccccc4)o3)c2)c(C)c1	11.6µM	11.6µM	?	?	-	-
CC(C)/C=N/NC(=O)COc1ccc(C#N)cc1	.	.	.	.	.	-
O=C(Nc1ccccc1F)N1CC(c2nnc(-c3ccncc3)o2)C2(CCOCC2)C1 (centres undefined)	.	.	.	.	.	-
Cc1nnc(N2CCC(C(=O)NCCc3ccccc3)CC2)c2nn(-c3ccc(Cl)cc3)c(C)c12	15µM	21µM	.	.	.	-
CN(Cc1ccc(C(=O)NC2CC2)cc1)c1nc2ccccc2o1	.	.	.	.	.	-
CCc1ccc(-c2ccc(SCc3ccccn3)nn2)cc1	-	?	-	-	?	-
COc1ccc(CN(C)C(=O)C23CC4CC(CC(Cl)(C4)C2)C3)c(OC)c1OC	23µM	21µM	-	-	?	-
CNC(=O)c1cc2cc(-c3c(C)noc3C)nc(-c3ccccc3C)c2o1	.	.	.	.	.	-
Cc1cc(O)c(C(=O)/C=C/c2ccccc2Br)c(=O)o1	?	?	-	-	-76.8	?
Cc1ccc(/C(COc2ccc3c(C)c(Cc4ccccc4)c(=O)oc3c2C)=N/O)cc1	.	.	.	.	.	-
O=C(CNC(=O)C1COc2ccccc2O1)N/N=C/c1ccc(O)cc1O (centres undefined)	6.5µM	6.5µM	-	?	-	-
SMILES	DT40 TDP1 CPT	DT40 TDP1 no CPT	HT1080NT lethal	HT1080 IDH1KD tx	IL1B secr inh	12-LOX inh
O=C(NCc1cccc(Cl)c1)C1CCCN(c2ncnc3c2nc2n3CCCCC2)C1 (centres undefined)	-	12µM	-	-	?	-
COc1cccc(N2CCN(C(=O)c3oc4ccccc4c3NC(=O)Cc3ccc(OC)c(OC)c3)CC2)c1	16µM	?	-	-	-	-
Oc1ccccc1NCC(O)Cn1ccc2ccccc21 (centres undefined)	16.4µM	20.6µM	?	?	?	?
CCCCOC(=O)c1ccc(NC(=O)CN2C(=O)NC3(CCCCCC3)C2=O)cc1	10µM	8.2µM	-[9.24 µM]	?	?	-
COc1cc(OC)cc(-c2nc3n(n2)C(c2ccncc2)C2=C(CC(C)(C)CC2=O)N3)c1 (centres undefined)	.	.	.	.	.	-
Cn1nc(C(=O)Nc2ccc(F)cc2)c2ccccc2c1=O	.	.	.	.	.	-
CCSc1nnc(NC(=O)c2ccc3ccccc3n2)s1	18.4µM	?	-	-	-	-
CC(C)(C)NC(=O)CCSc1nc(-c2ccc3c(c2)OCO3)cc(C(F)(F)F)n1	.	.	.	.	.	-
COc1ccc(-c2noc(CCC(=O)Nc3cccc(C(=O)NC4CC4)c3)n2)cc1OC	?	?	-	-	-53	-

Bioassay records: PubChem, National Center for Advancing Translational Sciences (NCATS)
